Usually inhibition stands for the drop in the measured response relative to a control, in per cent.

The values that follow come from PubChem BioAssay AID651650 (Sanford-Burnham Center for Chemical Genomics, 2012).

Sequence of Neuropilin-1 (Homo sapiens) (O14786 whole entry, looked up): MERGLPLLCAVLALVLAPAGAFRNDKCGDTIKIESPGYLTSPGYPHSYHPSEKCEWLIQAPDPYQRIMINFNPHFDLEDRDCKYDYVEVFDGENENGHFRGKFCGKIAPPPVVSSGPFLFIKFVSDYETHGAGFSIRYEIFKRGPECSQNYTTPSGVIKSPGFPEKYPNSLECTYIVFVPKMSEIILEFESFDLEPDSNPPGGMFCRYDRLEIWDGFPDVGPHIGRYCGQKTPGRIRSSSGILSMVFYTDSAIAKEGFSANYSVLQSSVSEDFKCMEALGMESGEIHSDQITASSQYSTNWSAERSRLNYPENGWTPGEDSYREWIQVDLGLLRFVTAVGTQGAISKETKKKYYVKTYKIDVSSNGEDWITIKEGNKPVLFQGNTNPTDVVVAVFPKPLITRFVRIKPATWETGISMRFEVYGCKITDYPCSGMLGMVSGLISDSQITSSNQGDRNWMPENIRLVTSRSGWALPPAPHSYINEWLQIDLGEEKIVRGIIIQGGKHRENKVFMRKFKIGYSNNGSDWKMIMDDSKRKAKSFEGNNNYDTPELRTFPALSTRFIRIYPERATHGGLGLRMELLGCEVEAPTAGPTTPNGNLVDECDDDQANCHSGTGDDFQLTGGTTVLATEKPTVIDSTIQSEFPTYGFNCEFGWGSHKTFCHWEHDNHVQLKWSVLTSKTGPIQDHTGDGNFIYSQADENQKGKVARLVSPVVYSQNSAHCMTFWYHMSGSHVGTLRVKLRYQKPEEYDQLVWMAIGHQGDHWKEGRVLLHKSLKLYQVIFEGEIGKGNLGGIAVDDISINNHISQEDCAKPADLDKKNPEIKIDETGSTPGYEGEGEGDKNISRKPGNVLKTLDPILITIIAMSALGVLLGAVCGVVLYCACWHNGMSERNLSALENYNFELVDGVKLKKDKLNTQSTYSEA

The assay has as its target Neuropilin-1 (Homo sapiens) (UniProt O14786). Description: NRP-1 b1b2 CendR peptide binding inhibitors, dose response, biochemical, FP and AlphaScreen panel (AID 651650). As to conditions: NRP-1 b1b2 / RPARPAR peptide binding, FP or AlphaScreen; run 1, at 100 µM (top of the series). A general note: Bead proximity is the source of the signal in Alpha formats.
`Cc1c(NP(=O)(C(C)(C)C)C(C)(C)C)c(=O)n(-c2ccccc2)n1C`: the inhibition was 31.8%.

In the case of `Cc1ccc(C2(O)CCN3CCCCC32)cc1` (centres undefined), the inhibition was -5.87%.

On to `O=S(=O)(c1cc(Cl)cc(Cl)c1)N1Cc2cc(-c3ccccc3)ccc2-n2nncc2C1`, for which the inhibition turned out to be 13.6%.

As to `Cc1ccc(Cn2nnnc2CN2CCC(n3nnc4ccccc43)CC2)cc1`, the inhibition stood at 15.9%.

`CCC1C2Cc3ccc(O)cc3C1(CC)CCN2C` (centres undefined): the inhibition amounted to 3.24%.

Take `CCC(=NCCc1ccccc1)c1c(O)n(C2CCCCC2)c(=O)[nH]c1=O`: the inhibition was found to be 42.9%.

As for `O=C1C=CC(=O)C2C1C1(Cl)C(Cl)=C(Cl)C2(Cl)C1(Cl)Cl` (centres undefined), the inhibition is 44.9%.

Consider `COC(=O)C1=C(c2ccc(F)cc2OCc2ccccc2)C[C@@H]2CC[C@H]1N2C(=O)NCCNC(C)=O`, for which the inhibition was determined as 95.9%.

For `CC1(C)CN=C(Nc2ccc(F)c(Cl)c2)S1`, the inhibition turned out to be 82.2%.

For the molecule `Cc1ccc(C(=O)C2CN3CCC2CC3)cc1` (centres undefined), the inhibition amounted to 26.3%.

As for `C=CCN1C(=O)C2(C(C(=O)OCC)=C(N)Oc3ccccc32)c2c1c1ccccc1oc2=O` (centres undefined), the inhibition was found to be 4.11%.

Take `CC(=O)OC1CC[C@]2(C#N)[C@H]3CC[C@]4(C)[C@H](C5C=CC(=O)O5)CCC4(O)C3CCC2(O)C1` (some centres undefined): the inhibition stood at 58.3%.

`CN1C[C@H](CO)C=C2c3cccc4[nH]cc(c34)C[C@H]21`: the inhibition worked out at 51.6%.

Take `COC(=O)C1=C(c2cccc(C#N)c2)C[C@@H]2CC[C@H]1N2C(=O)NCCO`: the inhibition was 39.7%.
